The text below walks through data of PubChem BioAssay (NCI).

About 83,000 compounds went through this panel and 20% of them were active in at least one assay; those are over-represented in the sample as a whole.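 Note: values are percent growth. 100 is the growth of untreated cells, values between 100 and 0 indicate rising inhibition; between -100 and 0 indicates cell death.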 Unmarked numbers belong to inactive results. Active and inactive are the calls of the source. Rule for the calls: active = growth percent below 10; inactive = the rest.

Some test systems named below: HCT-15 colon; HT29 colon; SNB-75 CNS; SNB-19 CNS; U251 CNS; PC-3 prostate; SK-MEL-5 melanoma; UACC-62 melanoma; LOX IMVI melanoma; SK-MEL-28 melanoma.
Holding throughout (assay): NCI-60 one-dose screen, 48 h (100 = growth as untreated, 0 = no growth, -100 = all killed)
Common to all, as to conditions: 10 µM unless noted

`CC1=NN(c2cccc(Cl)c2)C(=O)/C1=C\c1cn(CC(O)CN2CCCCC2)c2ccccc12` (stereo not given): the growth is 36.8% in the experiment on HCT-15 colon; -57.3% (active) in the experiment with HT29 colon; 87.2% in the experiment with SNB-75 CNS; 84.2% in the experiment on SNB-19 CNS; 36.5% in the experiment on U251 CNS; 62.3% in the experiment on PC-3 prostate. The growth in the experiment on SK-MEL-5 melanoma is 55.5%; in the experiment on UACC-62 melanoma it was -47.4% (active); in the experiment with LOX IMVI melanoma, 11%; in the experiment with SK-MEL-28 melanoma, -28.1% (active).

Turning to `CC(C)OCCCNCC(=O)Nc1ccc(S(=O)(=O)c2ccc(NC(=O)CNCCCOC(C)C)cc2)cc1`, the growth is 120% in the experiment with HCT-15 colon; 27.4% in the experiment with HT29 colon; 85.5% in the experiment with SNB-75 CNS; 103% in the experiment with SNB-19 CNS; 85.6% in the experiment with U251 CNS; 87% with PC-3 prostate. For the same molecule, the growth in the experiment with SK-MEL-5 melanoma was 82.4%; with UACC-62 melanoma, 107%; in the experiment with LOX IMVI melanoma, 78.7%; in the experiment on SK-MEL-28 melanoma it was 99.9%.

Regarding `O=C1N(c2ccccc2)C(=S)N[C@]12[C@H](c1ccccc1)C1CCCN1[C@]21C(=O)NC2C=CC(Cl)=C[C@H]21` (stereo not given in full), the growth in the experiment on HCT-15 colon is 100%; in the experiment with HT29 colon, 82.6%; in the experiment on SNB-75 CNS it was 96.6%; with SNB-19 CNS, 101%; in the experiment on U251 CNS it was 85%; with PC-3 prostate, 47.8%. In addition, the growth in the experiment on SK-MEL-5 melanoma was 93.1%; in the experiment on UACC-62 melanoma, 82.7%; in the experiment with LOX IMVI melanoma, 100%; with SK-MEL-28 melanoma, 117%.

Regarding `CN(CCC(=O)/C(=C\c1ccccc1)c1ccc(Cl)cc1)Cc1ccccc1`, the growth was 2.09% (active) with HCT-15 colon; 9.63% (active) in the experiment with HT29 colon; 60.3% in the experiment with SNB-75 CNS; 23% with SNB-19 CNS; -10.3% (active) with U251 CNS; 45% with PC-3 prostate. Also, the growth in the experiment with SK-MEL-5 melanoma was 58.7%; in the experiment on UACC-62 melanoma, -36.6% (active); in the experiment with LOX IMVI melanoma, -58.3% (active); in the experiment on SK-MEL-28 melanoma it was 9.17% (active).

Turning to `CN(C)c1ccc(/C=C/c2c(F)cccc2F)cc1`, the growth in the experiment on HCT-15 colon was 98.6%; in the experiment on HT29 colon, 92.3%; in the experiment on SNB-75 CNS, 88.4%; in the experiment with SNB-19 CNS it was 105%; in the experiment on U251 CNS it was 89.9%; with PC-3 prostate, 81.7%. Besides, the growth was 94.9% in the experiment on SK-MEL-5 melanoma, 97.9% with UACC-62 melanoma, 88.1% with LOX IMVI melanoma and 109% with SK-MEL-28 melanoma.

For the molecule `CCCCOC(=O)c1ccc(NC(=O)C(C)N2CCOCC2)cc1` (stereo not given), the growth was 108% in the experiment on HCT-15 colon; 79.5% in the experiment with HT29 colon; 107% in the experiment on SNB-75 CNS; 99.5% in the experiment with SNB-19 CNS; 93.2% in the experiment on U251 CNS; 72.7% with PC-3 prostate. Also, the growth in the experiment on SK-MEL-5 melanoma is 104%; with UACC-62 melanoma, 95.1%; in the experiment on LOX IMVI melanoma, 101%; in the experiment with SK-MEL-28 melanoma, 112%.

Regarding `COc1ccc(Nc2ncc(Br)c(NCCCNC(=O)C3CCC3)n2)cc1`, the growth was 21.7% in the experiment with HCT-15 colon; 31% in the experiment with HT29 colon; -4.95% (active) in the experiment with SNB-75 CNS; 33.1% in the experiment on SNB-19 CNS; 19.8% with U251 CNS; 39.2% with PC-3 prostate. Moreover, the growth is 44.2% in the experiment on SK-MEL-5 melanoma, 56.6% in the experiment on UACC-62 melanoma, 4.32% (active) in the experiment with LOX IMVI melanoma and 54.7% in the experiment on SK-MEL-28 melanoma.

With `CCCCCOC(=O)c1cccc(NC(=O)CN(CC)CC)c1`, the growth in the experiment with HCT-15 colon is 107%; in the experiment with HT29 colon, 79.6%; with SNB-75 CNS, 103%; in the experiment with SNB-19 CNS, 106%; in the experiment on U251 CNS, 103%; in the experiment on PC-3 prostate it was 77.1%. Besides, the growth with SK-MEL-5 melanoma is 105%; with UACC-62 melanoma, 103%; with LOX IMVI melanoma it was 101%; in the experiment with SK-MEL-28 melanoma, 108%.

For the molecule `CCCCN1CCN(c2ccc3nc(-c4ccc5nc(-c6ccc(OCC)c(OCC)c6)[nH]c5c4)[nH]c3c2)CC1`, the growth is -30.4% (active) in the experiment on HCT-15 colon; -20.8% (active) in the experiment with HT29 colon; 24.1% in the experiment with SNB-75 CNS; -28.8% (active) with SNB-19 CNS; -61.4% (active) in the experiment on U251 CNS; -49.1% (active) with PC-3 prostate. Further, the growth was 8.19% (active) in the experiment with SK-MEL-5 melanoma, 17.7% in the experiment with UACC-62 melanoma, -81.9% (active) in the experiment with LOX IMVI melanoma and 45.8% in the experiment with SK-MEL-28 melanoma.

For `CS(=O)(=O)c1ccc(-c2nc3cc(Cl)ccc3n2CC(=O)NO)cc1`, the growth is 102% with HCT-15 colon; 95.6% in the experiment on HT29 colon; 73.7% with SNB-75 CNS; 96.4% in the experiment with SNB-19 CNS; 93.1% in the experiment with U251 CNS; 95.7% in the experiment on PC-3 prostate. The growth was 103% in the experiment on SK-MEL-5 melanoma, 92.6% with UACC-62 melanoma, 97.9% with LOX IMVI melanoma and 100% in the experiment with SK-MEL-28 melanoma.

Turning to `COc1ccc(/C(C)=C(\c2ccc(Cl)cc2)c2ccc(OCCCN(C)C)cc2)cc1F`, the growth in the experiment with HCT-15 colon was 7.7% (active); in the experiment with HT29 colon, 3.41% (active); in the experiment on SNB-75 CNS, 70.6%; with SNB-19 CNS, 67%; with U251 CNS, 38.5%; with PC-3 prostate, 59.2%. In addition, the growth was 84.1% in the experiment with SK-MEL-5 melanoma, 45.7% in the experiment with UACC-62 melanoma, -74.1% (active) with LOX IMVI melanoma and 37.8% with SK-MEL-28 melanoma.

On to `CCCN1CCN(c2ccc3nc(-c4ccc5nc(-c6cc(OC)c(OC)c(OC)c6)[nH]c5c4)[nH]c3c2)CC1`, for which the growth was 99.5% in the experiment on HCT-15 colon; 58% in the experiment with HT29 colon; 43.6% in the experiment on SNB-75 CNS; 69.8% with SNB-19 CNS; 66.3% with U251 CNS; 70.7% in the experiment on PC-3 prostate. Also, the growth in the experiment on SK-MEL-5 melanoma is 41.3%; in the experiment on UACC-62 melanoma, 35.8%; with LOX IMVI melanoma, 67.3%; with SK-MEL-28 melanoma, 57.8%.

For `Cc1ccc(NSc2ccccc2[N+](=O)[O-])cc1`, the growth with HCT-15 colon is 27%; in the experiment with HT29 colon, 5.05% (active); with SNB-75 CNS it was 10.1%; in the experiment on SNB-19 CNS, 38.1%; in the experiment on U251 CNS it was 21.1%; in the experiment on PC-3 prostate, 18%. Besides, the growth in the experiment on SK-MEL-5 melanoma is 13.6%; in the experiment with UACC-62 melanoma, 28.6%; in the experiment with LOX IMVI melanoma it was 35%; in the experiment on SK-MEL-28 melanoma it was 63.7%.
